From PubChem BioAssay (NCATS)
Inconclusive results are not listed. Calls of active or inactive are those of the source. Calls come from the whole dose curve; as a rule, active = well fitted curve in the direction sought with a large enough effect; inconclusive = small, poorly fitted or top-dose-only effect, or another doubt; inactive = no such curve, though single readings can be large; an effect the other way counts as inactive or inconclusive.

Experiments:
[1] = P-glycoprotein substrates identified in KB-8-5-11 adenocarcinoma cell line, qHTS therapeutic library screen (AID 1346987); note: nearly all actives have a fitted effect of over 65% in size; for activity change, negative = cytotoxicity: % is set by controls: 0 for no effect and ±100 for the full control effect
Summary of the method: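 Compounds are pinned in dose-response onto KB-8-5-11 cells (500 cells/well, colchicine-free medium) and left 72 h at 37 degree C. CellTiter-Glo luminescence then yields AC50 values.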

[2] = target: Calcium and integrin-binding protein 1 (Homo sapiens) (UniProt Q99828); experiment: Primary qHTS for Identification of Calcium Integrin Binding Protein 1 (CIB1) Competitor (AID 1508620);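 note: GST tagged CIB1 binding a fluorescein labelled alphaIIb integrin peptide tracer; top concentration of the series differs between compounds; % is set by controls: 0 for no effect and ±100 for the full control effect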
Summary of the method: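 Fluorescence polarization competition: CIB1-GST (1 uM final) preincubated with compound 15 min at room temperature, then FITC-labeled alphaIIb peptide (100 nM final) added for another 15 min. Polarization read at Ex 480/Em 540.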

[3] = Primary qHTS for inhibitors of nuclear receptor binding SET domain protein 2 (NSD2) in an isogenic RCH-ACV NSD2 p.E1099K mutant (9B) (AID 1645876); note: % is set by controls: 0 for no effect and ±100 for the full control effect; nearly all actives have a fitted effect of over 70% in size
[4] = target: Phospholipid hydroperoxide glutathione peroxidase GPX4 (Homo sapiens) (UniProt P36969); experiment: Primary qHTS Assay for Inhibitors of Recombinant Selenoprotein Glutathione Peroxidase 4 (GPX4) (AID 1845192); note: % is set by controls: 0 for no effect and ±100 for the full control effect; nearly all actives have a fitted effect of over 65% in size
Summary of the method: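 qHTS, GR-coupled: GPX4 200 nM + cpd 30 min RT → GSH 1 mM, NADPH 0.5 mM, GR 100 nM → CHP 0.5 mM start; fluor 340/450 at t0 and t15 min; no-enzyme wells as control.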

[5] = target: Luciferin 4-monooxygenase (Photinus pyralis) (UniProt P08659); experiment: Primary firefly luciferase (FLuc) qHTS assay for identification of artifact compounds. (AID 1845220); settings: outcome: dose series up to 54.1 µM unless noted;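 note: plate controls were DMSO vehicle for no effect and no enzyme for full effect; nearly all actives have a fitted effect of over 60% in size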
Summary of the method: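 qHTS, 15 min compound preincubation with substrate (10 uM luciferin, 10 uM ATP) at RT, then 10 nM FLuc; 5 min; luminescence; % inhibition vs no-enzyme/DMSO controls, 4-parameter Hill fit.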

[6] = system: Nanoluciferase (engineered Oplophorus gracilirostris luciferase); experiment: Primary Nanoluciferase (NLuc) qHTS assay for identification of artifact compounds. (AID 1845222)
Summary of the method: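 Luminescence read-out of secreted NLuc in S16 cell conditioned medium (1:55); compounds tested with 15 min RT preincubation, then Nano-Glo substrate 1:100, 5 min. % inhibition vs no-enzyme and DMSO controls, 4-parameter Hill fit.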

CRL-7250 = normal cell line; experiment: Cytotoxic Profiling of Annotated Libraries Using Quantitative High-Throughput Screening (AID 1296008); settings: Five cell lines viability, CellTiter-Glo ATP luminescence, 48-72 h; max response: hits give low values; note: nearly all actives have a fitted effect of over 60% in size; for max response: % is set by controls: 0 for no effect and ±100 for the full control effect
Summary of the method: (§1)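 Compounds were pin-transferred onto cells and incubated 48 or 72 hr at 37 degree Celsius, 95% humidity. CellTiter-Glo was added, plates sat 10 min at room temperature, then ATP-coupled luminescence was imaged as the viability read-out.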

HEK293 = experiment: as above; settings: Five cell lines viability, CellTiter-Glo ATP luminescence, 48-72 h; max response: hits give low values
Summary of the method: as §1

HaCat = experiment: as above; settings: Five cell lines viability, CellTiter-Glo ATP luminescence, 48-72 h; max response: hits give low values
Summary of the method: as §1

NIH3T3 = experiment: as above; settings: Five cell lines viability, CellTiter-Glo ATP luminescence, 48-72 h; max response: hits give low values
Summary of the method: as §1

C33A = experiment: Primary qHTS to identify gynecologic anti-cancer compounds using libraries of approved drugs and bioactive compounds (AID 1345084); settings: Gynecologic cancer cell panel viability, ATPlite luminescence, 48 h; series mostly up to 57.5 µM; note: % is set by controls: 0 for no effect and ±100 for the full control effect; nearly all actives have a fitted effect of over 55% in size
Summary of the method: (§2)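 48 h compound exposure at 37 C, 5% CO2; five-point qHTS. ATPlite luminescence readout of cell ATP.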

CAOV3 = experiment: as above; settings: Gynecologic cancer cell panel viability, ATPlite luminescence, 48 h; series mostly up to 57.5 µM
Summary of the method: as §2

CASKI = experiment: as above; settings: Gynecologic cancer cell panel viability, ATPlite luminescence, 48 h; series mostly up to 57.5 µM
Summary of the method: as §2

Es-2 = experiment: as above; settings: Gynecologic cancer cell panel viability, ATPlite luminescence, 48 h; series mostly up to 57.5 µM
Summary of the method: as §2

Hek293T = experiment: as above; settings: Gynecologic cancer cell panel viability, ATPlite luminescence, 48 h, control line for the selectivity index; series mostly up to 57.5 µM
Summary of the method: as §2

JEG-3 = experiment: as above; settings: Gynecologic cancer cell panel viability, ATPlite luminescence, 48 h; series mostly up to 57.5 µM
Summary of the method: as §2

OV90 = experiment: as above; settings: Gynecologic cancer cell panel viability, ATPlite luminescence, 48 h; series mostly up to 57.5 µM
Summary of the method: as §2

PA-1 = experiment: as above; settings: Gynecologic cancer cell panel viability, ATPlite luminescence, 48 h; series mostly up to 57.5 µM
Summary of the method: as §2

Tov-21-G = experiment: as above; settings: Gynecologic cancer cell panel viability, ATPlite luminescence, 48 h; series mostly up to 57.5 µM
Summary of the method: as §2

Tov112D = experiment: as above; settings: Gynecologic cancer cell panel viability, ATPlite luminescence, 48 h; series mostly up to 57.5 µM
Summary of the method: as §2

Chain of Calcium and integrin-binding protein 1 (Homo sapiens) (Q99828 whole entry, looked up): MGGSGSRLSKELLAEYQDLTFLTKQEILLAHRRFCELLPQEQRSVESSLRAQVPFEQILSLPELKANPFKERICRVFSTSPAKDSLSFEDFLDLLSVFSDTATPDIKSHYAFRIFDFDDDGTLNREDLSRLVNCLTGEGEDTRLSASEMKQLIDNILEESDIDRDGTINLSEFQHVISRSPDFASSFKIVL
Chain of Phospholipid hydroperoxide glutathione peroxidase GPX4 (Homo sapiens) (P36969 whole entry, looked up): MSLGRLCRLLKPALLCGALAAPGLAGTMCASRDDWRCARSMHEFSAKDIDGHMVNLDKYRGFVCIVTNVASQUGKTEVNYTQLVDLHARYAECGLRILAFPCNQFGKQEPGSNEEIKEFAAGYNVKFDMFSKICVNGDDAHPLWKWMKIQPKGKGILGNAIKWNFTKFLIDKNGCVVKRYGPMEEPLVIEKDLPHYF

NC(=O)c1ncn2c1CN=C(c1ccccc1Br)c1cc(F)ccc1-2
inactive: Potency [1] | Potency [2] | Potency [3] | Potency [4] | outcome [5] | Potency [6] | max response (CRL-7250) -2.22% | max response (HEK293) 0.36% | max response (HaCat) -12.6% | max response (NIH3T3) 1.84% | Potency (C33A) | Potency (CAOV3) | Potency (CASKI) | Potency (Es-2) | Potency (Hek293T) | Potency (JEG-3) | Potency (OV90) | Potency (PA-1) | Potency (Tov-21-G) | Potency (Tov112D)

CO[C@H]1C[C@H](O[C@H]2CC[C@@]3(C)C(=CCC4C3CC[C@]3(C)[C@@H](C5=CC(=O)OC5)CC[C@]43O)C2)O[C@@H](C)[C@@H]1O[C@@H]1O[C@H](CO[C@@H]2O[C@H](CO)[C@@H](O)[C@H](O)[C@H]2O)[C@@H](O)[C@H](O)[C@H]1O (some centres not stated)
inactive: activity change, negative = cytotoxicity [1] 3.8% [at 9.29 µM] | Potency [2] | Potency [4] | activity change, negative = inhibition [5] 0.797% [at 11.6 µM] | activity, negative = inhibition [6] 3.27% [at 11.6 µM] | max response (CRL-7250) -12.8% | max response (HEK293) -7.06% | max response (HaCat) -7.84% | max response (NIH3T3) -5.72% | activity change, negative = cytotoxicity (C33A) 5.08% [at 11.6 µM] | activity change, negative = cytotoxicity (CAOV3) 17.9% [at 11.6 µM] | activity change, negative = cytotoxicity (CASKI) 22.6% [at 11.6 µM] | activity change, negative = cytotoxicity (Es-2) -0.369% [at 11.6 µM] | activity change, negative = cytotoxicity (Hek293T) -20.2% [at 11.6 µM] | activity change, negative = cytotoxicity (JEG-3) 16.2% [at 11.6 µM] | activity change, negative = cytotoxicity (OV90) 5.84% [at 11.6 µM] | activity change, negative = cytotoxicity (PA-1) 10.4% [at 11.6 µM] | activity change, negative = cytotoxicity (Tov-21-G) -1.43% [at 11.6 µM] | activity change, negative = cytotoxicity (Tov112D) -28.4% [at 11.6 µM]

CN1C2CCC1CC(OC(=O)N1Cc3ccccc3NC1=O)C2 (configuration not stated)
inactive: Potency [1] | Potency [2] | Potency [3] | Potency [4] | outcome [5] | Potency [6] | outcome (CRL-7250) | max response (HEK293) 0.771% | max response (HaCat) 2.89% | max response (NIH3T3) -1.26% | Potency (C33A) | Potency (CAOV3) | Potency (CASKI) | Potency (Es-2) | Potency (Hek293T) | Potency (JEG-3) | Potency (OV90) | Potency (PA-1) | Potency (Tov-21-G) | Potency (Tov112D)

COC1C=CC23c4cc5c(cc4COC2(O)CN(C)C3C1)OCO5 (configuration not stated)
inactive: Potency [1] | Potency [3] | Potency [4] | outcome [5] | Potency [6] | max response (CRL-7250) -6.96% | max response (HEK293) -0.372% | outcome (HaCat) | max response (NIH3T3) -0.709% | Potency (C33A) | Potency (CAOV3) | Potency (CASKI) | Potency (Es-2) | Potency (Hek293T) | Potency (JEG-3) | Potency (OV90) | Potency (Tov-21-G) | Potency (Tov112D)

CN1C(=O)CN=C(c2ccccc2Cl)c2cc(Cl)ccc21
inactive: Potency [1] | Potency [2] | Potency [3] | Potency [4] | outcome [5] | Potency [6] | outcome (CRL-7250) | max response (HEK293) -5.69% | max response (HaCat) 2.59% | max response (NIH3T3) 4.35% | Potency (C33A) | Potency (CAOV3) | Potency (CASKI) | Potency (Es-2) | Potency (Hek293T) | Potency (JEG-3) | Potency (OV90) | Potency (PA-1) | Potency (Tov-21-G) | Potency (Tov112D)
